Hit rate of the full screen: of about 53,000 sequences, about 3,700 (7%) were called active.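 The calls were made as follows: active = gene knockdowns whose robust z-score for IL-1 alpha signal is at least 2 or at most -2, so actives lie on both sides; inactive = the rest.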 Only a selection was taken, and actives are over-represented in it overall.
experiment: Components of the Cytosolic LPS Sensing Pathway: Gene Identification via Genome-wide siRNA Screen; conditions: RAW264.7 macrophages, IL-1a HTRF, actives lie on both sides, screened at 100 nM (by protocol), cells primed 5 h with Pam3CSK4 first;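 also: robust z of the log signal after scaling to non-targeting control siRNA wells of the plate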
Method in brief: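 Mouse macrophage line RAW264.7 is transfected with siRNA (100 nM final), grown 48h, primed with TLR ligand Pam3CSK4 5 h and given intracellular LipidA 24 h. IL-1a in supernatant is read by HTRF and viability by luminescence.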

| Sequence | z-score |
| --- | --- |
| GUCUUGCGUGACAACAUCCTT against H4c14 | 0.718 (inactive) |
| CGAGUGUUCCUCCAAGUGCTT against Fhl5 | 0.384 (inactive) |
| GCCUGAUCUACUGUGGUCCTT against Olfr1347 | -0.167 (inactive) |
| GGUUCUUGGUUUACAUAAGTT against Slc39a12 | -1.23 (inactive) |
| GCUCCUCACUUAUUGCCCATT against Zfp354b | -0.0805 (inactive) |
| CGAAUUCAUACCAAGAAAGTT against Myo3a | 0.477 (inactive) |
| CCUUUAAAGUAAGCAUGUGTT against Slc27a4 | 0.112 (inactive) |
| GAUUCUUGUCGCUCAUAGCTT against Vmn1r52 | -0.535 (inactive) |
| GGAAGAAUUUAAGAAGUUCTT against Pdia3 | 1.24 (inactive) |
| GGACUUCAUAUUAGCAUGUTT against Plbd2 | -1.27 (inactive) |
| CCCAUCUCCUUAAAGUCAATT against Ripk3 | 1.32 (inactive) |
| CCCAUUUGAAAUUAGGGUATT against Mief1 | 0.607 (inactive) |
| GGGUGUUUGGUUGUGAUCUTT against Arhgap33 | -2.07 (active) |
| GGUAGAGGUGGAAUGUAGCTT against Qprt | 1.36 (inactive) |
| GCUGUCGUUGAAGGCAUUGTT against Olfr317 | -0.828 (inactive) |
| GCCUUGACGAUAGAUUAUUTT against Irf2 | 1.36 (inactive) |
| GAAACUUUGAGUCCUCCAGTT against Dop1b | 3.22 (active) |
| GCCAUUAUAUAGUCCUACCTT against Klf1 | 0.719 (inactive) |
| GCCAAUCUGAACUUGUGUUTT against Plet1 | -0.931 (inactive) |
| GCCCGUUCCACUUUUGGAGTT against Nedd1 | 2.2 (active) |
| GGAAAACACGUUCACUAUATT against Elp2 | 0.021 (inactive) |
| UCUCAUUGCAAUUCUGGGATT against Olfr675 | 0.566 (inactive) |
| GCUUACCUUUGGAUUCAAATT against Cd68 | -0.446 (inactive) |

| Sequence | z-score |
| --- | --- |
| GGAUAUACACAACAGGCACTT against Tceal9 | 0.422 (inactive) |
| CACUGAACAGAUCAGAGCATT against Fam189b | -2.44 (active) |
| GUGUUUCCUUGUUAAGAUUTT against Bloc1s4 | -0.841 (inactive) |
| CGCGUAGAUAAGAAGUAUUTT against Anks1 | 0.181 (inactive) |
| GAGAGAGAAUACCACUGUGTT against Gm5431 | -0.244 (inactive) |
| GGCCAUAACACAAAUGUAGTT against Prpf4 | 0.554 (inactive) |
| CCAGCUGUGUAACACUACCTT against Gfi1 | 1.08 (inactive) |
| GGUACUACAAGCUAGCUGUTT against Scd4 | -0.114 (inactive) |
| GCUGGCCAAACUUGACAGUTT against Wwc1 | 2.05 (active) |
| GGAUCUAUCUCUAGUCCCGTT against Zfp358 | -1.74 (inactive) |
| GGAUUUGUCAAUGCAAUAATT against Olfr1012 | -2.68 (active) |
| GCUUUGGAUAGUAGACAGCTT against BC055324 | 0.199 (inactive) |
| GGAAAAGGCCGAUUUCGUGTT against Dixdc1 | 0.556 (inactive) |
| GGCUAUGGAGUUCACCACATT against Krtap5-5 | -2.66 (active) |
| GGAGCGAUUUGCUGGUGUGTT against Rps16 | 1.19 (inactive) |
| GGCUUCAUUCUUGUCCUCCTT against Reg3b | -0.105 (inactive) |
| GGCGAUAAGGAACAGAAGUTT against Ppp3r1 | -0.199 (inactive) |
| CCUAUAACUCCAAGGAUACTT against Lexm | 0.628 (inactive) |
| CGACAUGUCAAAACUCACGTT against Zfp791 | 1.22 (inactive) |
| GCAUCAGAUUAUCUCACUGTT against Mtrf1l | 0.261 (inactive) |
| GGCCAGAGUAUCGAUGUUCTT against Slc25a14 | -0.566 (inactive) |
| GCAUUUGAUGAAGACUCGATT against Barx2 | 0.467 (inactive) |
| GGUAUACCACUAUUCUCACTT against Olfr649 | 0.705 (inactive) |

| Sequence | z-score |
| --- | --- |
| GCACUACCUGUAUUAAACUTT against Efhd2 | -0.652 (inactive) |
| CCCAGAGCAUUCCUAUUACTT against Klrg2 | -2.84 (active) |
| GGAAUUUAAGGAAGCUGCUTT against Homer1 | -0.698 (inactive) |
| GCUUUAUGGAUCUACCAAATT against Fbxl3 | 1.81 (inactive) |
| GGACUAGCGGACAUGGAUCTT against Ndc80 | 1.02 (inactive) |
| GGCAUUCGAAGGGACAGAUTT against Arg2 | -2.06 (active) |
| GGUGCUUUGUUAUCCAUAATT against Tnfrsf26 | -2.72 (active) |
| GGUACAUGAAGAAAAGUAATT against Lrrc19 | -0.243 (inactive) |
| CCUAUGUCCACCACAAAUGTT against Ifi209 | -0.14 (inactive) |
| GCACUAUGGGUGUCAUGGUTT against Mon1a | -3.1 (active) |
| GUGAUUGGGAACCUGUUUATT against Paqr6 | -1.35 (inactive) |
| GGGAUGCUCUGAACAUUGATT against Anxa2 | 3.22 (active) |
| GGGAAUAAUCUACAAGCCATT against Ccdc121 | 1.92 (inactive) |
| GGGAGAAGUGCUGUGGAUUTT against Fras1 | 0.401 (inactive) |
| GCACGAAUCCUUGGAGAAATT against Batf2 | -0.254 (inactive) |
| GGAGAAGCCAAAAGAAUGCTT against Xrn2 | -0.76 (inactive) |
| GGAGGACUUAGAGAGUAUGTT against Ctdp1 | -0.595 (inactive) |
| GCUUAUGUCGAAUGAUAGCTT against Id2 | -4.22 (active) |
| GCCACGUCUAAGUAUCAUUTT against Col6a1 | -0.377 (inactive) |
| GCUCUACCUUCGCUGGAAATT against Slc7a6 | 2.17 (active) |
| GGAAAUAAAGUGAGUUUUGTT against Etaa1 | 4.95 (active) |
| GCUUCAUAUAGACAAAGCCTT against Epo | -0.625 (inactive) |
| GGACCUACUACGUAAACCATT against Nedd4 | 0.434 (inactive) |
